# Shown is part of a subset that was picked to be rich in hits.
# AmpC inh no detg = blocks E. coli AmpC beta-lactamase in detergent-free assay | AmpC nitrocefin hydrolysis, absorbance 480 nm, 0.0001% Triton | Potency, µM (highest dose often 57.1 µM), for inactives: top-dose activity change, negative = inhibition, most hits filed as inhibitors | actives 0.52% (n = 330,000);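 also: potency is read from the fitted curve at half-maximal effect; plate controls were no compound for no effect and no enzyme for full effect; nearly all actives have a fitted effect of over 20% in size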
# Target sequence (P00811 whole entry, looked up): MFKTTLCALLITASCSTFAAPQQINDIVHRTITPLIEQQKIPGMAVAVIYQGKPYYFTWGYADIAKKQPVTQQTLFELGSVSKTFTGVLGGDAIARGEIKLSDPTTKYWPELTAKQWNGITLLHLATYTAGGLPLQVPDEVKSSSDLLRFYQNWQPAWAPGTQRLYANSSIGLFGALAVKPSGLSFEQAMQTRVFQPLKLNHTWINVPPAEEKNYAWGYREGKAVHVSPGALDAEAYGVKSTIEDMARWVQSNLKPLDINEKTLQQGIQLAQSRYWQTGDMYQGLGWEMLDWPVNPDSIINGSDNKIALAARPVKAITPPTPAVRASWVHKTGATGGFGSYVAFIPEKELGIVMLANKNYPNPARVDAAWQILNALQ
#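 20 mM phosphate pH 7.0 + 0.01% (detergent screen) or 0.0001% Triton X-100; 5.3 nM AmpC reagent; cpd preinc 15 min RT; nitrocefin (800 uM stock) to start; A480 q20 s × 4 min; Activity was normalised to no-enzyme and no-compound control wells.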
# Cycloheximide cs = counter-screen hit for Shiga toxin inhibitors, cycloheximide; cell reporter, cycloheximide protein synthesis inhibition counterscreen; max response, %; actives 12% (n = 300,000); AID 2314; in the data active = max response mostly above about 13%, no sharp cut-off; inactive = mostly below about 14%; also: read at 38.3 µM for the half of the compounds with a filed dose; 0% is about no effect
# AMA1 RON2 block = disrupts binding of P. falciparum AMA1 to RON2; actives 0.2% (n = 360,000); Potency, µM (series often up to 58.2 µM), without a hit: top-dose activity change, negative = inhibition, hits mostly inhibitors; AlphaScreen AMA1-biotinylated RON2 peptide binding;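 also: potency is read from the fitted curve at half-maximal effect; 0% = vehicle wells and -100% = peptide control; nearly all actives have a fitted effect of over 45% in size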
#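 AMA1 (3D7) with his tag at 25 nM final met compounds first, then biotinylated RON2 peptide at 25 nM; detection used donor plus acceptor beads, 10 µg/mL apiece, read by AlphaScreen after 30 min at room temperature.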
# AmpC detergent = inhibitors of E. coli AmpC beta-lactamase with detergent; P00811; AmpC hydrolysis of nitrocefin, absorbance 480 nm, 0.01% Triton; Potency, µM (series often up to 114 µM), without a hit: top-dose activity change, negative = inhibition, hits mostly inhibitors; actives 0.041% (n = 370,000);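 also: potency is read from the fitted curve at half-maximal effect; 0% = no-compound wells and -100% = no-enzyme wells; nearly all actives have a fitted effect of over 25% in size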
#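 20 mM phosphate pH 7.0 + 0.01% (detergent screen) or 0.0001% Triton X-100; 5.3 nM AmpC reagent; cpd preinc 15 min RT; nitrocefin (800 uM stock) to start; A480 q20 s × 4 min; Activity was normalised to no-enzyme and no-compound control wells.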
# SARS PLP yeast = blocks SARS-CoV papain-like protease in a yeast assay | S. cerevisiae expressing SARS-CoV PLpro, growth rescue | actives 0.19% (n = 330,000) | Potency, µM (titrated, usually from 32.9 µM), for the others: at the highest dose activity, positive = growth rescue, actives largely listed as activators; calls by dose curve; also: potency is read from the fitted curve at half-maximal effect; 0% is about no effect; nearly all actives have a fitted effect of over 55% in size
# Shiga inhibitor = inhibitors of Shiga toxin in Vero cells. Vero cells, Shiga toxin protein synthesis inhibition reporter. inhibition, % at 38.7 µM. actives 9.2% (n = 290,000). AID 2315; in the data active = inhibition mostly above about 28%, no sharp cut-off; inactive = mostly below about 43%; also: 0% is about no effect
# * = called active by the depositor; ? = inconclusive; · = no result shown. Unless noted, calls follow the shape of the dose curve; as a rule, active = well fitted curve in the direction sought with a large enough effect; inconclusive = small, poorly fitted or top-dose-only effect, or another doubt; inactive = no such curve, though single readings can be large; an effect the other way counts as inactive or inconclusive.
SMILES,AmpC inh no detg,Cycloheximide cs,AMA1 RON2 block,AmpC detergent,SARS PLP yeast,Shiga inhibitor
O=C(CSc1nnc(-c2ccccc2)o1)N1CCCCC1,-8.2%,18.0*,5.1%,4.3%,-0.2%,90.2*
O=C(/C=C/c1ccccc1)Nc1ccc2c(c1)C(=O)NC2=O,-33.6%,19.2*,0.0%,-2.0%,1.0%,36.7
O=C(Nc1ccc(N2CCOCC2)cc1)Nc1ccc(Cl)c(Cl)c1,-45.8%,19.5*,1.4%,0.9%,-0.1%,39.9
S=C(Nc1cc(Cl)cc(Cl)c1)N1CCN(c2ccccn2)CC1,-30.8%,6.3,9.2%,2.0%,-0.7%,-8.8
CCn1c(CCc2ccccc2)n[nH]c1=S,-18.9%,-2.2,13.6%,0.6%,0.8%,12.5
Cc1ccc(NC(=O)OCc2cccs2)cc1,-23.7%,21.6*,·,2.2%,-16.5%,80.7*
O=C(Nc1nc2ccccc2[nH]1)c1cccc(S(=O)(=O)N2CCOCC2)c1,-38.3%,38.5*,53.4%,?,-1.3%,42.4*
COc1cccc(C2CC(c3ccc(F)cc3)Nc3nc(N)nn32)c1 (stereo not given),39.8µM*,-0.3,-4.2%,-11.5%,0.8%,7.6
O=C(NC(=S)NCC1CCCO1)c1ccc(Br)o1 (stereo not given),-17.9%,30.1*,?,-4.2%,0.5%,67.1
Cc1ccccc1Nc1ncnc2c1cnn2-c1ccccc1,-28.2%,47.7*,-2.1%,-3.0%,-15.6%,69.7*
Cc1ccc(S(=O)(=O)N(C)C)cc1NC(=O)C(C)NC(C)c1cccs1 (stereo not given),2.9%,-6.5,-1.2%,1.5%,2.6%,-3.1
CCN(CC)C(=O)c1ccc2c(c1)C1C=CCC1C(C(=O)O)N2 (stereo not given),-17.8%,-4.9,12.6µM*,-4.6%,-2.4%,-5.7
O=C1C(=Cc2ccc(F)cc2)Cc2ccccc21,·,·,-0.9%,·,·,·
O=C1CC(SC(=NCc2ccc3c(c2)OCO3)Nc2ccccc2)C(=O)N1 (stereo not given),30.4%,0.3,-3.6%,-9.3%,6.8%,14.7
Cc1cc(C(=O)CSc2n[nH]c(-c3ccccc3F)n2)c(C)n1Cc1cccs1,-34.0%,17.0*,-1.1%,-13.3%,-9.9%,38.8
CCOc1cccc(Oc2ccc(C(F)(F)F)cn2)c1,-11.4%,-2.0,14.7%,-0.3%,2.1%,-3.4
O=C1/C(=C/c2ccco2)Cc2ccccc21,-11.7%,54.1*,-29.7%,-7.3%,-35.4%,78.1*
CCN1C(=O)NC(=O)/C(=C\c2ccc(N3CCOCC3)cc2OC)C1=O,-24.8%,66.9*,·,6.7%,2.2%,55.8*
CC(=NCCCN1CCOCC1)c1c(O)[nH]c(=O)[nH]c1=O,-13.5%,-4.9,15.3%,-5.0%,-9.7%,-18.0
Cc1cc(OCc2ccc(F)cc2)nc(-c2ccccc2O)n1,-9.9%,6.3,61.7%,?,-5.8%,-4.1
CC(=O)Oc1cccc(/C=C2\C=C(c3ccc(C)cc3)OC2=O)c1,-19.7%,17.2*,22.8%,1.2%,-2.3%,54.9
CCc1ccc2c(c1)C1(NN=C(c3cccc4ccccc34)S1)C(=O)N2 (stereo not given),-58.9%,16.0,·,-2.1%,-4.7%,47.6*
O=C(Nc1cccc(-c2csc(Nc3ccccc3)n2)c1)c1ccccc1,-39.4%,31.4*,-4.8%,0.9%,-12.8%,84.4*
CCN=c1scc(-c2ccccc2)n1/N=C/c1ccccn1,46.5%,41.2*,-15.8%,-10.0%,-51.0%,78.0*
Cc1csc(NC(=O)CSc2ccc(-c3ccccc3)nn2)n1,-29.5%,11.3,-1.6%,2.4%,-3.1%,16.9
SMILES,AmpC inh no detg,Cycloheximide cs,AMA1 RON2 block,AmpC detergent,SARS PLP yeast,Shiga inhibitor
CN(C)C(=C(C#N)C#N)N1CCN(c2ccc(Cl)cc2)CC1,-5.3%,-3.9,-8.9%,-0.5%,0.8%,-9.5
CCC(=O)Nc1ccc(NC(=O)c2oc3ccccc3c2C)cc1,0.1%,10.4*,6.1%,7.2%,0.8%,23.6
CCOc1cccc(/C(O)=C2/C(=O)C(=O)N(CCN3CCOCC3)C2c2ccncc2)c1 (stereo not given),-5.8%,-2.6,·,-8.6%,0.9%,1.4
NNC(=O)c1cc2c(s1)-c1cc(Cl)ccc1SC2,-17.0%,27.9*,96.2%,6.1%,-0.9%,39.1
CN(C)CC(C)(C)CN=Cc1c(O)[nH]c2ccccc12,-12.0%,-2.1,0.1%,5.4%,0.2%,27.0
CC(C)(C)C(=O)O/N=C(\N)c1ccc([N+](=O)[O-])s1,-13.3%,24.3*,-1.7%,-9.2%,-1.2%,22.1
Nc1cccc(CCc2nc3cc4ccccc4cc3[nH]2)c1,-31.7%,22.1*,-5.2%,-8.8%,3.2%,35.8*
O=C(O)CSc1cnc2ccccc2n1,-10.7%,13.4,2.5%,?,8.0%,-1.7
CCOc1ccc(S(=O)(=O)Oc2ccc3ccccc3c2)cc1,12.7%,29.0*,60.4%,?,-6.4%,43.4*
CCCC(C)C(=O)Nc1ccncc1 (stereo not given),-11.1%,-2.4,-7.5%,?,0.4%,0.3
Fc1cc(NCc2ccccc2)nc(NCc2ccccc2)n1,-15.0%,53.4*,-2.9%,-10.8%,-4.0%,59.6*
Cc1ccc(NC(=O)c2c(C)nc3ccccn23)cc1C,38.6%,41.2*,-5.8%,?,-2.5%,56.9*
O=C(O)c1cccc(N2C(=O)c3ccc(C(=O)c4cccc([N+](=O)[O-])c4)cc3C2=O)c1,-24.9%,-1.7,4.8%,-2.2%,4.7%,35.0
COc1ccc(C2=C/C(=C\c3ccc(OC(C)=O)cc3)C(=O)O2)cc1,-28.4%,40.3*,2.5%,-4.6%,3.7%,86.9*
COn1c(=O)c(-c2ccccc2)[n+]([O-])c2ccccc21,-11.2%,-3.5,-2.1%,-9.7%,0.3%,2.7
O=C(C1CCCN1C(=O)c1cccs1)N1CCN(Cc2ccc3c(c2)OCO3)CC1 (stereo not given),-4.7%,-3.1,17.9%,-0.8%,1.4%,-0.7
COc1ccc2cc(C(=O)N3CCN(c4ccc(F)cc4)CC3)[nH]c2c1,-12.3%,1.4,-7.9%,-1.7%,-0.7%,11.6
O=C(NCC(=O)N(Cc1ccccc1)C(C(=O)NC1CCCC1)c1ccncc1)c1ccco1 (stereo not given),3.1%,20.4*,9.6%,-9.4%,15.4%,15.1
O=C(NCC1CCCO1)c1ccc(/C=N/O)nc1 (stereo not given),-6.1%,-3.5,43.3%,-2.9%,-14.9%,-9.6
CC1(C)CN(c2ccccc2)N(C(=O)c2ccc(C#N)cc2)C1=O,-1.1%,0.6,-1.5%,5.3%,-2.2%,-2.4
COCCNC(=O)C(c1ccc(C)o1)N(CCOC)C(=O)Cn1nnc2ccccc21 (stereo not given),-1.1%,0.6,-7.4%,-3.2%,0.8%,-8.1
